This is an account of results in PubChem BioAssay (NCI).

About 79,000 compounds went through this panel and 15% of them were active in at least one assay; those are over-represented in the sample as a whole. A number with no mark means an inactive call. Calls of active or inactive are those of the source. No stated cut-off is given here; in the data, active means growth inhibition above about 70%; inactive means the rest.

The nature of assay [1]: NCI Yeast Anticancer Drug Screen. Data for the rad50 strain (AID 155).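 Further: 0% = growth of vehicle-only cultures of the same strain.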 The conditions noted are these: S. cerevisiae rad50 strain growth inhibition; at 50.0 µM; active compounds read high. In outline: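 Compounds were tested on a yeast strain with an engineered DNA damage repair alteration; the reported value is growth inhibition normalised to vehicle treatment.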
Assay [2] is described as follows: NCI Yeast Anticancer Drug Screen. Data for the mec2-1 strain (AID 157). Conditions: S. cerevisiae mec2-1 strain, at 50.0 µM, active compounds read high. The method, boiled down:
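Readout is yeast growth inhibition, normalised to vehicle-treated controls, in the mec2-1 strain exposed to compound.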

Assay [3] in a line: NCI Yeast Anticancer Drug Screen. Data for the sgs1 mgt1 strain (AID 161).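 Further: 0% = growth of cultures given vehicle only.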 The conditions noted are these: S. cerevisiae sgs1 mgt1 strain, at 50.0 µM, active compounds read high. The method, boiled down: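 Compounds are added to genetically altered yeast, and growth is compared with cultures given vehicle alone to give percent inhibition.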
Assay [4] in a line: NCI Yeast Anticancer Drug Screen. Data for the cln2 rad14 strain (AID 165).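 Further: 0% = growth equal to vehicle treated cultures.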 Conditions: S. cerevisiae cln2 rad14 strain, at 50.0 µM, active compounds read high. In outline: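 Relative to vehicle controls, growth inhibition of compound-treated cln2 rad14 yeast was recorded.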
The nature of assay [5]: NCI Yeast Anticancer Drug Screen. Data for the bub3 strain (AID 167). Conditions: S. cerevisiae bub3 mutant strain, at 50.0 µM, active compounds read high. The method, boiled down:
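Growth of a checkpoint-deficient yeast mutant is measured after compound exposure. Values represent inhibition relative to vehicle.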

The nature of assay [6]: NCI Yeast Anticancer Drug Screen. Data for the mlh1 rad18 strain (AID 175). The conditions noted are these: S. cerevisiae mlh1 rad18 strain growth inhibition; at 50.0 µM; active compounds read high. In outline:
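Test agents were incubated with a yeast strain of defined genotype (DNA damage repair defect). Inhibition of growth was derived by comparison with vehicle-exposed cultures.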

As to `S=C(SP(SC(=S)N1CCCCC1)SC(=S)N1CCCCC1)N1CCCCC1`, the growth inhibition in assay [1] is 28.9%; in assay [2], -31.9%; in assay [3], 47.5%; in assay [4] it was -10.2%; in assay [5] it was -2.2%; in assay [6], 39.7%.

With `c1cc[n+]2c(c1)-c1cccc[n+]1CC2`, the growth inhibition in assay [1] was 65.8%; in assay [2], 11%; in assay [3], 52.7%; in assay [4], 26%; in assay [5], 19.3%; in assay [6] it was 53.1%.

On to `CC(Nc1c([N+](=O)[O-])ccc(C(=O)NCCN(C)C)c1[N+](=O)[O-])C(=O)Nc1ccc(N(CCCl)CCCl)cc1` (configuration not stated), for which the growth inhibition in assay [1] is -34.6%; in assay [2], -9.75%; in assay [3] it was 0.75%; in assay [4], 7.35%; in assay [5], -8.05%; in assay [6], -7.75%.

Take `O=Cc1ccccc1O.[Zn+2]`: the growth inhibition was 9.25% in assay [1]; 6.2% in assay [2]; 2.8% in assay [3]; 3.6% in assay [4]; 0.75% in assay [5]; 1.6% in assay [6].

Take `CCOP(=O)(O)OCC.[Y]`: the growth inhibition is 13.6% in assay [1]; 7.3% in assay [2]; 6.5% in assay [3]; -16.8% in assay [4]; 6.5% in assay [5]; 11.2% in assay [6].

For `CC(C)CCON=O`, the growth inhibition was -11.3% in assay [1]; -9.4% in assay [2]; -28.2% in assay [3]; -9.05% in assay [4]; -13.1% in assay [5]; -35.6% in assay [6].

For `CCOP1(=O)C=C(C)C(Cl)=C(C)C1` (configuration not stated), the growth inhibition was 26.9% in assay [1]; 8.35% in assay [2]; 11% in assay [3]; -14.3% in assay [4]; 3.05% in assay [5]; 20.9% in assay [6].

As to `NC(=O)c1cc([N+](=O)[O-])cc([N+](=O)[O-])c1N(CCCl)CCCl`, the growth inhibition in assay [1] is -3%; in assay [2] it was -10.9%; in assay [3], -15.4%; in assay [4], -3.8%; in assay [5], -8.95%; in assay [6], -14.6%.

As to `CCCC[C@H]1C(=O)O[C@H](C)[C@H](NC(=O)c2cccc(NC=O)c2O)C(=O)O[C@@H](C)[C@@H]1OC(=O)CC(C)C`, the growth inhibition in assay [1] is 18.4%; in assay [2] it was 12.5%; in assay [3], 30.9%; in assay [4], 16.4%; in assay [5], 13.6%; in assay [6] it was 44.2%.

As for `O=c1c2cc(Br)cc(Br)c2nc(CCCl)n1-c1ccc(O)c([N+](=O)[O-])c1`, the growth inhibition is -2% in assay [1]; 15.8% in assay [2]; -9.95% in assay [3]; 16.3% in assay [4]; -7.5% in assay [5]; -0.8% in assay [6].

For the compound `N#Cc1cccnc1`, the growth inhibition in assay [1] is 4.75%; in assay [2], -4.15%; in assay [3], 4.1%; in assay [4], 5.6%; in assay [5], 9.05%; in assay [6], 2.75%.

For `CCC(N)CBr` (configuration not stated), the growth inhibition in assay [1] is -9.65%; in assay [2], 1.7%; in assay [3], -9.5%; in assay [4], -16.9%; in assay [5], 5.3%; in assay [6], 8.9%.

`O=NNc1cccc(NN=O)n1`: the growth inhibition in assay [1] was 47.2%; in assay [2], -22.8%; in assay [3] it was -34.1%; in assay [4], -2.75%; in assay [5], -26.5%; in assay [6], -3.15%.

With `NC(=O)CCC(N)C(=O)O.[Cl-].[Cl-].[Cl-].[Cl-].[Pt+2]` (configuration not stated), the growth inhibition was -1.4% in assay [1]; -3.35% in assay [2]; -9.1% in assay [3]; 23.9% in assay [4]; 8.1% in assay [5]; 13% in assay [6].

With `CCOP(=O)(CC(=O)C1CC1)OCC`, the growth inhibition in assay [1] is -28.8%; in assay [2] it was -20.5%; in assay [3], -26.2%; in assay [4], -21.9%; in assay [5] it was -20.9%; in assay [6], -43.1%.

Turning to `CC(O)C[As](=O)(O)c1cccc(Cl)c1` (configuration not stated), the growth inhibition was 2.05% in assay [1]; 33.9% in assay [2]; 10.3% in assay [3]; -0.7% in assay [4]; 37.5% in assay [5]; 39.5% in assay [6].

Regarding `CC(I)C(N)=O` (configuration not stated), the growth inhibition in assay [1] was -16.6%; in assay [2] it was -19.7%; in assay [3] it was -19.5%; in assay [4] it was -4.15%; in assay [5] it was -4%; in assay [6], -17%.

Regarding `ClCCCN1CCN(CCCl)CC1`, the growth inhibition in assay [1] is -11.6%; in assay [2] it was -10.1%; in assay [3], -1.75%; in assay [4], 3.2%; in assay [5] it was -13.8%; in assay [6], -21.5%.

`CCN(CC)c1ccc([P+](=O)O)cc1`: the growth inhibition in assay [1] was 6.45%; in assay [2] it was -9.45%; in assay [3], -9.4%; in assay [4], -27.6%; in assay [5], -7.4%; in assay [6] it was -8.4%.

In the case of `CCCC(C)SP(=S)(SC(C)CCC)SC(C)CCC` (configuration not stated), the growth inhibition in assay [1] was 4.1%; in assay [2], -11.3%; in assay [3], -1.9%; in assay [4] it was -43.3%; in assay [5] it was 2.85%; in assay [6], 19.6%.

As for `CN(C)c1ccc(C=O)cc1.[C-]#[O+].[C-]#[O+].[C-]#[O+].[Cr]`, the growth inhibition is -66.2% in assay [1]; -35.5% in assay [2]; -57.5% in assay [3]; 1% in assay [4]; -18.4% in assay [5]; -38.9% in assay [6].

`Cc1ccc(NC(=O)CCc2ccc(N3C(N)=NC(N)=NC3(C)C)cc2Cl)cc1S(=O)(=O)F`: the growth inhibition in assay [1] was 54.6%; in assay [2], 72.3% (active); in assay [3], 64.2%; in assay [4], -5.25%; in assay [5], -25.9%; in assay [6], 15%.

Take `[C-]#[O+].[C-]#[O+].[C-]#[O+].[Mo].c1ccc(P(CC[PH+](CC[PH+](CC[PH+](c2ccccc2)c2ccccc2)c2ccccc2)c2ccccc2)c2ccccc2)cc1` (configuration not stated): the growth inhibition in assay [1] was 30.8%; in assay [2], 27.5%; in assay [3] it was 43.4%; in assay [4] it was 37.7%; in assay [5] it was 32.5%; in assay [6], 44.1%.

In the case of `O=C(O)CNCP(=O)(O)O`, the growth inhibition was -31.4% in assay [1]; -23.1% in assay [2]; -52.1% in assay [3]; -15.1% in assay [4]; -46.8% in assay [5]; -20% in assay [6].

Take `[C-]#[O+].[Cl][Ru]([Cl])([Cl])([Cl])[Cl]`: the growth inhibition was -7.05% in assay [1]; -8.95% in assay [2]; 35% in assay [3]; -6.75% in assay [4]; 11.3% in assay [5]; 1.9% in assay [6].

Take `O=P(Nc1ccccc1)(Oc1ccccc1)N(CCCl)CCCl` (configuration not stated): the growth inhibition in assay [1] was 29.4%; in assay [2], -10%; in assay [3] it was 1.2%; in assay [4], 24.2%; in assay [5] it was 7.7%; in assay [6], 20.6%.

On to `COc1ccc(C)cc1C(CC(=O)O)CC(=O)N(CCCl)CCCl` (configuration not stated), for which the growth inhibition is 39.6% in assay [1]; -2.45% in assay [2]; 6.05% in assay [3]; 17.7% in assay [4]; -1.95% in assay [5]; 21.6% in assay [6].

Turning to `O=C(O)c1cccc([As]=[As]c2cccc(C(=O)O)c2)c1` (configuration not stated), the growth inhibition is 8.4% in assay [1]; -9.35% in assay [2]; -8.75% in assay [3]; 83.2% (active) in assay [4]; -65.3% in assay [5]; 1% in assay [6].

For the compound `CN1CCNCC1`, the growth inhibition was 11.1% in assay [1]; -6.55% in assay [2]; -10.5% in assay [3]; -18.4% in assay [4]; 11.5% in assay [5]; 5.75% in assay [6].

In the case of `Cc1ccc(OP(=O)(Oc2ccc(C)cc2)Oc2ccc(C)cc2)cc1.Cc1ccc(OP(=O)(Oc2ccc(C)cc2)Oc2ccc(C)cc2)cc1.[Cl][Cr]([Cl])[Cl]`, the growth inhibition in assay [1] is -1.05%; in assay [2] it was -3.05%; in assay [3], -2.1%; in assay [4] it was -7%; in assay [5] it was 0.9%; in assay [6], 4.45%.

On to `O=c1ccc(=O)[nH][nH]1.[Mn]`, for which the growth inhibition in assay [1] was 2.05%; in assay [2], 4.5%; in assay [3] it was -13.6%; in assay [4] it was 17.1%; in assay [5] it was 7.2%; in assay [6], -1.7%.

As to `O=S(=O)(O)C1CCC(O)C2[N-]CCCC21.O=S(=O)(O)C1CCC(O)C2[N-]CCCC21.[Zn+2]` (configuration not stated), the growth inhibition is 1.75% in assay [1]; 0.9% in assay [2]; 6.2% in assay [3]; 25.8% in assay [4]; -10.7% in assay [5]; 5.05% in assay [6].

For the compound `O=C(c1ccccc1)c1ccc2n[se]nc2c1`, the growth inhibition was -32.4% in assay [1]; 10.2% in assay [2]; 18.2% in assay [3]; 4.65% in assay [4]; 17.1% in assay [5]; 25.5% in assay [6].

Take `O=C(N/N=C/c1cc(Cl)cc(Cl)c1[O-])c1ccccc1O.O=C(N/N=C/c1cc(Cl)cc(Cl)c1[O-])c1ccccc1O.[Ni+2]`: the growth inhibition was -8.75% in assay [1]; -15.8% in assay [2]; -14.8% in assay [3]; -41.2% in assay [4]; 6.9% in assay [5]; -17.1% in assay [6].

Take `O=P(OCCCCCl)(OCCCCCl)C(Cl)Cl`: the growth inhibition in assay [1] is -6.4%; in assay [2], -11.6%; in assay [3], 0.65%; in assay [4], 5.8%; in assay [5], 4.5%; in assay [6] it was 6.5%.

Turning to `Oc1cccc(-c2ccccc2)c1`, the growth inhibition in assay [1] is 20.5%; in assay [2], 17.2%; in assay [3], 20.3%; in assay [4] it was 5.35%; in assay [5], 30.1%; in assay [6], 21.2%.

Regarding `CCOC(OC1=C(C#N)CCCC1)C(C)[Se]c1ccccc1` (configuration not stated), the growth inhibition in assay [1] was 63%; in assay [2], 25.2%; in assay [3] it was 54.2%; in assay [4], 41.9%; in assay [5], 50.4%; in assay [6], 34%.
